According to PubChem BioAssay (EPA / NIEHS):
Active and inactive are the calls of the source. How the source made its calls: active means hit-call score of the fitted dose curve at least 0.9, where 1 is the maximum; inactive means score below 0.9.

Key:
[1] = read-out: Tissue Factor, F3 (gene 2152); assay: BSK_LPS_TissueFactor: BioMAP Diversity Plus: LPS Assay for Tissue Factor Biomarker Activity (AID 2283084); conditions: primary human HUVEC with PBMC; actives raise or lower the signal
Summary of the method: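 Compound was added to an endothelial cell/PBMC co-culture, and after 24 h tissue factor (CD142) was read by ELISA. Gain or loss of signal was fitted against a DMSO baseline, and parallel SRB staining (560 nm) tracked overt cytotoxicity.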

[2] = read-out: Tumor necrosis factor (Homo sapiens) (UniProt P01375); assay: BSK_LPS_TNFa: BioMAP Diversity Plus: LPS Assay for Tumour Necrosis Factor alpha (TNFa) Biomarker Activity (AID 2283085); conditions: primary human HUVEC with PBMC; actives raise or lower the signal
Summary of the method: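 Human umbilical vein endothelial cells co-cultured with PBMC were exposed to test chemical and TNFa measured by ELISA 24 h after dosing. Bidirectional curve fitting was done relative to DMSO as negative control and baseline.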

[3] = read-out: Vascular cell adhesion molecule 1 (VCAM1), VCAM1 (gene 7412); assay: BSK_LPS_VCAM1: BioMAP Diversity Plus: LPS Assay for Vascular cell adhesion molecule 1 (VCAM1) Biomarker Activity (AID 2283086); conditions: primary human HUVEC with PBMC; actives raise or lower the signal
Summary of the method: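 Human umbilical vein endothelial cells co-cultured with peripheral blood mononuclear cells under LPS stimulation were exposed to test chemical for 24 h. VCAM-1 levels were then measured by ELISA, with bidirectional curve fitting relative to DMSO as negative control and baseline.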

CD38, CD38 (gene 952) = assay: BSK_SAg_CD38: BioMAP Diversity Plus: SAg Assay for CD38 Biomarker Activity (AID 2283087); conditions: primary human HUVEC with PBMC; actives raise or lower the signal
Summary of the method: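 Fluorescence ELISA of cell-surface CD38 served as the read-out, with either increase or decrease fitted against DMSO controls. Cells were a human umbilical vein endothelium plus PBMC co-culture under SEB/TSST-1 stimulation, measured 24 h after dosing.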

CD40, CD40 (gene 958) = assay: BSK_SAg_CD40: BioMAP Diversity Plus: SAg Assay for CD40 Biomarker Activity (AID 2283088); conditions: primary human HUVEC with PBMC; actives raise or lower the signal
Summary of the method: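 CD40 is measured by fluorescence ELISA in an endothelial/PBMC primary human co-culture at 24 h post-dose. Fitting is bidirectional, DMSO baseline. Parallel SRB staining (560 nm) flags cytotoxicity.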

CD69, CD69 (gene 969) = assay: BSK_SAg_CD69: BioMAP Diversity Plus: SAg Assay for CD69 Biomarker Activity (AID 2283089); conditions: primary human HUVEC with PBMC; actives raise or lower the signal;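 on AC50: cell surface CD69 protein quantified by ELISA with fluorescence detection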
Summary of the method: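 HUVEC co-cultured with PBMC were dosed with chemical, and CD69 was measured by ELISA with fluorescence read-out 24 h later. Bidirectional curve fitting used DMSO as negative control and activity baseline.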

[4] = read-out: Monocyte Chemoattractant Protein-1 (MCP1), CCL2 (gene 6347); assay: BSK_SAg_MCP1: BioMAP Diversity Plus: SAg Assay for Monocyte Chemoattractant Protein-1 (MCP1) Biomarker Activity (AID 2283090); conditions: primary human HUVEC with PBMC; actives raise or lower the signal
Summary of the method: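 MCP-1 levels in the endothelial–PBMC SAg co-culture were quantified by ELISA at 24 h post-dosing; both increases and decreases versus DMSO scored. Cytotoxicity monitored by SRB total protein in parallel cultures.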

[5] = read-out: E-selectin (Homo sapiens) (UniProt P16581); assay: BSK_SAg_Eselectin: BioMAP Diversity Plus: SAg Assay for Eselectin Biomarker Activity (AID 2283091); conditions: primary human HUVEC with PBMC; actives raise or lower the signal
Summary of the method: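 Cell-surface E-selectin is read by ELISA at 24 h in the SAg co-culture of HUVEC and PBMC. Curves are fitted in both directions relative to DMSO. Parallel SRB total-protein staining tracks overt toxicity.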

[6] = read-out: Monokine induced gamma interferon (MIG), CXCL9 (gene 4283); assay: BSK_SAg_MIG: BioMAP Diversity Plus: SAg Assay for Monokine induced gamma interferon (MIG) Biomarker Activity (AID 2283092); conditions: primary human HUVEC with PBMC; actives raise or lower the signal
Summary of the method: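 HUVEC plus human PBMC co-culture, chemicals dosed and MIG (CXCL9) quantified by ELISA at 24 h. Bidirectional curve fitting against DMSO as negative control and baseline, so both gain and loss of signal count as activity.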

[7] = BSK_SAg_PBMCCytotoxicity: PBMC Cytotoxicity Assessment in the BioMAP Diversity Plus: SAg Assay (AID 2283093); conditions: primary human HUVEC with PBMC;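 further: PBMC viability measured as Alamar Blue reduction fluorescence at 546/580 nm; fitted both ways against DMSO so a hit may be loss or gain of signal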;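 on AC50: PBMC superantigen activated with SEB plus TSST-1 one hour after compound addition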
Summary of the method: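 Human umbilical vein endothelial cells co-cultured with PBMC; PBMC (75,000/well) pre-treated with compound 1 h, then activated with SEB and TSST-1 (20 ng/mL final each) for 90 h. Alamar Blue added 6 h, fluorescence 546/580 nm; bidirectional fit versus DMSO.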

Measured: AC50

E-selectin (Homo sapiens), sequence (P16581 whole entry, looked up): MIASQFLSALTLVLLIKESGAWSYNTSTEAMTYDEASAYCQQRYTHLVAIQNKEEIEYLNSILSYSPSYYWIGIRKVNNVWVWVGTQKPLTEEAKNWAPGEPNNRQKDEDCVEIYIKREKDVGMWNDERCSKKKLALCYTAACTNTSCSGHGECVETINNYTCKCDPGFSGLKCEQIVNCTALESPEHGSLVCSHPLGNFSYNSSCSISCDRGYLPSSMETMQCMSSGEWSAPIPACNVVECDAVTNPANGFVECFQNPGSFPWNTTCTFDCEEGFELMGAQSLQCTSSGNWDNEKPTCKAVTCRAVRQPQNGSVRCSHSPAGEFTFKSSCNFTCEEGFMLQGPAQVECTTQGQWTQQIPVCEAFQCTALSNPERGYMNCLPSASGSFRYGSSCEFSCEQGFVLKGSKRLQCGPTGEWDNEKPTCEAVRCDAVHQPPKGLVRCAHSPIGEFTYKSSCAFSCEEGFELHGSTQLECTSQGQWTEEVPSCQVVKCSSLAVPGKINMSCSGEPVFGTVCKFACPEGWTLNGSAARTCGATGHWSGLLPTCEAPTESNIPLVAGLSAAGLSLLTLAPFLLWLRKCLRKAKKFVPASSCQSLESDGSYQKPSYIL
Tumor necrosis factor (Homo sapiens), sequence (P01375 whole entry, looked up): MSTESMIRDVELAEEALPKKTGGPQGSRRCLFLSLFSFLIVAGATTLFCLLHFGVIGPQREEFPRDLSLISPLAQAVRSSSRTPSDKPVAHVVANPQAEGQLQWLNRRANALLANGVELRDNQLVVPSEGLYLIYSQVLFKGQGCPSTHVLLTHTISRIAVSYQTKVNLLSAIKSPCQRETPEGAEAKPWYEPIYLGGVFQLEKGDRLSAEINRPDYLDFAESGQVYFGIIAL

CCOP(=O)(OCC)SCCSCC
inactive: [1] | [2] | [3] | CD38, CD38 (gene 952) | CD40, CD40 (gene 958) | CD69, CD69 (gene 969) | [4] | [5] | [6] | [7]

O=C1C=CC(=O)c2ccccc21
active: [1] 1.52 µM | [2] 0.623 µM | [3] 2 µM | CD38, CD38 (gene 952) 1.04 µM | CD40, CD40 (gene 958) 2.17 µM | CD69, CD69 (gene 969) 0.836 µM | [5] 1.12 µM | [6] 1.53 µM | [7] 0.102 µM

CC(C)=CC1C(C(=O)OCc2cccc(Oc3ccccc3)c2)C1(C)C (centres undefined)
active: [5] 6.45 µM
inactive: [1] | [2] | [3] | CD38, CD38 (gene 952) | CD40, CD40 (gene 958) | CD69, CD69 (gene 969) | [6] | [7]

CC(C)(C)c1ccccc1O
inactive: [1] | [2] | [3] | CD38, CD38 (gene 952) | CD40, CD40 (gene 958) | CD69, CD69 (gene 969) | [5] | [6] | [7]

CCC(C)(C#N)N=NC(C)(C#N)CC (centres undefined)
inactive: [1] | [2] | [3] | CD38, CD38 (gene 952) | CD40, CD40 (gene 958) | CD69, CD69 (gene 969) | [5] | [6] | [7]

O=c1oc2ccccc2c(O)c1C(CC(O)c1ccc(-c2ccc(Br)cc2)cc1)c1ccccc1 (centres undefined)
active: [1] 19.1 µM | [3] 14.1 µM | CD38, CD38 (gene 952) 23 µM | CD40, CD40 (gene 958) 14.1 µM | CD69, CD69 (gene 969) 19.1 µM | [5] 28.6 µM | [6] 33.3 µM | [7] 23.5 µM
inactive: [2]

O=C(CCl)NCO
inactive: [1] | [2] | [3] | CD38, CD38 (gene 952) | CD40, CD40 (gene 958) | CD69, CD69 (gene 969) | [5] | [6] | [7]

Cc1ccccc1OP(=O)(Oc1ccccc1)Oc1ccccc1
inactive: [1] | [2] | [6] | [7]
active: [3] 20 µM | CD38, CD38 (gene 952) 20 µM | CD40, CD40 (gene 958) 28.3 µM | CD69, CD69 (gene 969) 28.1 µM | [5] 30.9 µM

Cc1cc(C)cc(C)c1
inactive: [1] | [2] | [3] | CD38, CD38 (gene 952) | CD40, CD40 (gene 958) | CD69, CD69 (gene 969) | [5] | [6] | [7]

O=S(=O)(c1ccc(Cl)cc1)c1cc(Cl)c(Cl)cc1Cl
active: CD38, CD38 (gene 952) 3.97 µM
inactive: [1] | [2] | [3] | CD40, CD40 (gene 958) | CD69, CD69 (gene 969) | [5] | [6] | [7]

Oc1ccc(Cc2ccc(O)cc2)cc1
inactive: [1] | [2] | [3] | CD38, CD38 (gene 952) | CD40, CD40 (gene 958) | CD69, CD69 (gene 969) | [5] | [6] | [7]

CCN(CC)C(=O)C(Cl)=C(C)OP(=O)(OC)OC
inactive: [1] | [2] | [3] | CD38, CD38 (gene 952) | CD40, CD40 (gene 958) | CD69, CD69 (gene 969) | [5] | [6] | [7]

COCC(=O)N(c1c(C)cccc1C)[C@H](C)C(=O)OC
inactive: [1] | [2] | [3] | CD38, CD38 (gene 952) | CD40, CD40 (gene 958) | CD69, CD69 (gene 969) | [5] | [6] | [7]

C=CC(Cl)CCl (centres undefined)
active: CD40, CD40 (gene 958) 0.478 µM
inactive: [1] | [2] | [3] | CD38, CD38 (gene 952) | CD69, CD69 (gene 969) | [5] | [6] | [7]

Cc1cccc(OP(=O)(Oc2cccc(C)c2)Oc2cccc(C)c2)c1
active: [2] 32.3 µM
inactive: [1] | [3] | CD38, CD38 (gene 952) | CD40, CD40 (gene 958) | CD69, CD69 (gene 969) | [5] | [6] | [7]

CC(C)O.CC(C)O.OCCN(CCO)CCO.OCCN(CCO)CCO.[Ti]
active: [1] 1.38 µM
inactive: [2] | [3] | CD38, CD38 (gene 952) | CD40, CD40 (gene 958) | CD69, CD69 (gene 969) | [5] | [6] | [7]

CCCCCCCCCCCCc1cccc(S(=O)(=O)O)c1
inactive: [1] | [2] | [3] | CD38, CD38 (gene 952) | CD40, CD40 (gene 958) | CD69, CD69 (gene 969) | [5] | [6] | [7]
